Here are results for 31 molecules from ChEMBL document CHEMBL1157539, “Thousands of chemical starting points for antimalarial lead identification” (Nature, 2010).

What all share (type): functional
Assay [1] deals with Plasmodium falciparum. Kind of assay: GSK_TCMDC: Inhibition of Plasmodium falciparum 3D7 in whole red blood cells, using parasite LDH activity as an index of growth. Test compounds present at 2uM.
The test system of assay [2] is Plasmodium falciparum. Kind of assay: GSK_TCMDC: Inhibition of Plasmodium falciparum Dd2 in whole red blood cells, using parasite LDH activity as an index of growth. Test compounds present at 2uM.
For a further assay, the system named is HepG2. Kind of assay: GSK_TCMDC: Percent inhibition of human HepG2 cell line. Test compounds present at 10uM.

In the case of `Cc1cc(-c2cccc(CNC3CCN(C)CC3)c2)ccc1S(=O)(=O)NC1CCC1.O=C(O)C(F)(F)F`, the Inhibition with Plasmodium falciparum [1] was determined as 100%; in the assay with Plasmodium falciparum [2], 96%; in the assay with HepG2, 33%.
Take `Br.Oc1ccc(CCNCCCCCCNCCc2ccc(Cl)c3ccccc23)cc1O`: the Inhibition is on record as 99% with Plasmodium falciparum [1], 1% in the assay with Plasmodium falciparum [2] and 22% in the assay with HepG2.
Regarding `O=C(/C=C/c1ccc(Cl)c(Cl)c1)N1CCC(CN2CCC(Cc3cc4ccccc4[nH]3)CC2)CC1`, the Inhibition in the assay on Plasmodium falciparum [1] was 96%; in the assay with Plasmodium falciparum [2], 56%; with HepG2 it was 49%.
As for `CC(=O)Nc1ccc(C(=O)Nc2cccc(-c3ccc(-c4nc5ccccc5[nH]4)cc3)c2)cn1`, the Inhibition in the assay on Plasmodium falciparum [1] is reported as 100%; in the assay on Plasmodium falciparum [2] it was 93%; in the assay with HepG2 it was 12%.
With `COc1cc2c(cc1OC)CN(CCCCNC(=O)c1ccc(NC(=O)c3cc(Cl)cc(Cl)c3)cc1)CC2`, the Inhibition in the assay on Plasmodium falciparum [1] was 99%; in the assay with Plasmodium falciparum [2], 75%; in the assay with HepG2, 19%.
On to `CC(C)NCc1ccc(-c2cccc(-c3nc4cc(F)ccc4[nH]3)c2)cc1.O=C(O)C(F)(F)F`, for which the Inhibition in the assay on Plasmodium falciparum [1] stood at 100%; in the assay on Plasmodium falciparum [2], 96%; with HepG2, 14%.
For `Cc1cc(N(C)C)nc(Nc2ccc(NC(=O)c3c(F)cccc3Cl)cc2)n1`, in that order: 90%, 36% and 15%.
For `Cc1cc(N(C)C2CCN(C)C2)nc(Nc2ccc(Cl)cc2)n1` (stereo not drawn), the Inhibition in the assay with Plasmodium falciparum [1] was found to be 100%; in the assay with Plasmodium falciparum [2], 88%; with HepG2 it was 8%.
Regarding `CN(C)C(=O)CC(=O)NCc1c(Cl)cccc1Cl`, the Inhibition is 95% in the assay with Plasmodium falciparum [1], 2% with Plasmodium falciparum [2] and 2% in the assay with HepG2.
With `O=C(/C=C/c1ccc(F)c(Br)c1)NCCCCCN1CCC(c2c[nH]c3ccccc23)CC1`, the results for the Inhibition with Plasmodium falciparum [1], with Plasmodium falciparum [2] and with HepG2 were 92%, 10% and 39%, respectively.
For `CCN(CC)C(=S)N/N=C1/C(=O)Nc2c(C)cccc21`, in that order: 94%, 69% and 28%.
For `CS(=O)(=O)O.CSc1ccc2ccccc2c1CNCCCCCCNCc1c(SC)ccc2ccccc12`, in that order: 99%, 74% and 83%.
`Cc1cc(=NN=Cc2ccccc2Cl)c2cc(F)ccc2[nH]1`: the Inhibition amounted to 100% with Plasmodium falciparum [1], 4% in the assay with Plasmodium falciparum [2] and 5% in the assay on HepG2.
In the case of `CC(C)Nc1cc(C(=O)N[C@@H](Cc2ccccc2)[C@H](O)CNC2CCCCC2)cc(N2CCCCS2(=O)=O)c1.O=CO`, the Inhibition is 98% in the assay on Plasmodium falciparum [1], 98% with Plasmodium falciparum [2] and 9% in the assay on HepG2.
With `Cc1cc2nc(-c3ccc(C(=O)NC4CCN(Cc5ccccc5)CC4)s3)[nH]c2cc1C`, the results for the Inhibition in the assay on Plasmodium falciparum [1], in the assay on Plasmodium falciparum [2] and in the assay on HepG2 were 99%, 82% and 33%, respectively.
Take `O=[N+]([O-])c1cccc(C(Nc2ccccn2)c2ccc3cccnc3c2O)c1` (stereo not drawn): the Inhibition with Plasmodium falciparum [1] was found to be 86%; with Plasmodium falciparum [2], 29%; in the assay with HepG2, 53%.
As for `CN1CCCN(Cc2ccc(-c3ccc(NC(=O)c4ccc(C#N)cc4)cc3)cc2)CC1.O=C(O)C(F)(F)F`, the results for the Inhibition in the assay with Plasmodium falciparum [1], in the assay with Plasmodium falciparum [2] and with HepG2 were 91%, 28% and 30%, respectively.
In the case of `O=C(Nc1cccc(-c2cccc(-c3nc4ccccc4[nH]3)c2)c1)c1csnn1`, the Inhibition in the assay with Plasmodium falciparum [1] is 90%; in the assay on Plasmodium falciparum [2], 27%; in the assay with HepG2, 31%.
Consider `COc1ccc(-c2ccc(NC(=O)c3ccc(Cl)cc3)cc2)cc1CN(C)CCO.O=C(O)C(F)(F)F`, for which the Inhibition is 92% in the assay with Plasmodium falciparum [1], 43% with Plasmodium falciparum [2] and 43% in the assay on HepG2.
As to `CN1CCC(N(Cc2ccc(-c3cnc(NCc4ccccc4)nc3)cc2)S(=O)(=O)c2ccccc2)CC1.O=C(O)C(F)(F)F`, the values for the Inhibition in the assay with Plasmodium falciparum [1], in the assay on Plasmodium falciparum [2] and with HepG2 were 100%, 10% and 48%, respectively.
The corresponding values for `COc1ccc2nccc([C@@H](O)CN3CCC(NC(=O)c4ccc(Cl)c(OC)c4)CC3)c2c1` are 87%, 28% and 26%.
As for `CC(C)(C)NCCN(Cc1ccc(-c2ccc(C(F)(F)F)cc2)cc1)C(=O)Cn1c(CCc2cccc(F)c2F)nc(=O)c2c1CCC2.O=C(O)C(O)C(O)C(=O)O`, the Inhibition is recorded as 95% in the assay on Plasmodium falciparum [1], 48% with Plasmodium falciparum [2] and 6% with HepG2.
For `O=C(O)C(F)(F)F.O=[N+]([O-])c1cccc(CNCC2CCC(CNCc3cccc([N+](=O)[O-])c3)CC2)c1` (stereo not drawn), in that order: 100%, 76% and 39%.
As to `COc1cc(N)cc2sc(N)nc12`, the Inhibition is 99% in the assay on Plasmodium falciparum [1], 99% in the assay on Plasmodium falciparum [2] and 0% with HepG2.
`COc1cc(/C=C/C(=O)NCC(CCNc2cc(=O)c3ccccc3[nH]2)NCc2cc(Br)cc(Br)c2)cc(OC)c1` (stereo not drawn): the Inhibition in the assay with Plasmodium falciparum [1] is recorded as 90%; in the assay on Plasmodium falciparum [2], 28%; with HepG2, 0%.
Regarding `O=[N+]([O-])c1ccc(C(O)P(=O)(c2ccccc2)c2ccccc2)cc1` (stereo not drawn), the Inhibition in the assay on Plasmodium falciparum [1] is recorded as 98%; in the assay on Plasmodium falciparum [2], 1%; in the assay on HepG2 it was 1%.
Regarding `O=C(CSc1nc2ccc([N+](=O)[O-])cc2s1)Nc1ccccc1-c1ccccc1`, the Inhibition with Plasmodium falciparum [1] was found to be 80%; in the assay with Plasmodium falciparum [2], 49%; in the assay on HepG2, 0%.
For the molecule `CC(C)(C)OC(=O)NCC(=O)N(Cc1ccccc1)Cc1ccccc1`, the Inhibition in the assay with Plasmodium falciparum [1] was 97%; with Plasmodium falciparum [2], 93%; in the assay with HepG2 it was 0%.
Turning to `FC(F)(F)c1ccc2[nH]c(-c3ccc(-c4cccc(CNCC5CCCO5)c4)s3)nc2c1.O=C(O)C(F)(F)F` (stereo not drawn), the Inhibition with Plasmodium falciparum [1] was 99%; with Plasmodium falciparum [2], 99%; in the assay on HepG2, 37%.
For `C=C[C@]1(C)C[C@@H](OC(=O)NC(=O)CCCS(=O)(=O)c2nnc(C)s2)[C@]2(C)[C@H](C)CC[C@]3(CCC(=O)[C@H]32)[C@@H](C)[C@@H]1O`, the Inhibition with Plasmodium falciparum [1] is 94%; in the assay on Plasmodium falciparum [2], 97%; in the assay on HepG2 it was 0%.
In the case of `Br.CCCc1cc(C(C)=O)ccc1OCCCON1C(=N)N=C(N)NC1(C)C`, the values for the Inhibition in the assay with Plasmodium falciparum [1], in the assay with Plasmodium falciparum [2] and in the assay with HepG2 were 96%, 96% and 61%, respectively.

The term Inhibition denotes how much of the control response was suppressed. A lower Inhibition goes with a weak effect.
